Screens: PubChem BioAssay, National Center for Advancing Translational Sciences (NCATS)
Most compounds without a hit are left out; they make up all but 5.7% or so of the library.
GLP-1R agonist: GLP-1 receptor (human) agonism. HEK293 GLP-1R CRE-luciferase, luminescence, 4-6 h; cells express a hypersensitive GLP-1R form. Potency, µM (top dose mostly 45.6 µM), most hits filed as activators. AID 624172. actives 0.007% (n = 380,000). P43220
D3 antag: blocks the human D3 dopamine receptor. D3R cells, DiscoveRx beta-arrestin luminescence, antagonist mode; stronger effect = lower value. max response, negative = inhibition, %. actives 2.5% (n = 360,000). AID 652054; in the data active = max response below about -50%; inconclusive = no clear call, values can overlap the other calls
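Cells plated overnight at 1500 cells/well, then exposed to library compounds with dopamine controls for 90 minutes at 37 degrees C. DiscoveRx reagent added for 30–60 minutes at room temperature; luminescence read, quantitative HTS format.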
GLP-1R inv ag: acts as inverse agonist at human GLP-1 receptor; HEK293 GLP-1R CRE-luciferase, luminescence, 24 h; GLP-1R form is constitutively active; Potency, µM (series often up to 38.3 µM), most hits filed as inhibitors; P43220; actives 1.6% (n = 410,000); note: nearly all actives have a fitted effect of over 55% in size
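Constitutively active GLP-1R drives a cAMP-responsive luciferase in stably transfected HEK293 cells; test compounds are added after overnight (12 h) attachment and left 24 hr, and signal loss in luminescence marks inhibition.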
DRD3 agonist: agonists of human D3 dopamine receptor; P35462; D3R DiscoveRx beta-arrestin cells, luminescence, 90 min; max activation, %; actives 0.58% (n = 410,000); AID 652048; in the data active = max activation above about 30%
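Agonist mode: compounds and dopamine controls were applied to plated cells for 90 min at 37 degrees C after an overnight attachment at 1500 cells/well. Luminescent read-out followed 30 - 60 minutes at room temperature with DiscoveRx detection reagent.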
HEK293 tox: cytotoxic in the GLP-1 receptor inverse agonist counter-screen. Potency, µM (series often up to 38.3 µM), most hits filed as inhibitors. actives 0.13% (n = 410,000). HEK293 cAMP-luciferase reporter cells, luminescence, 24 h;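 note: loss of luciferase light is scored as toxicity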
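A 23 nL compound transfer followed 12 hours of cell culture at 37 deg C; exposure then lasted 24 hr. Luciferase assay detection reagent was dispensed and plates read for luminescence after a 12 min room-temperature wait.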
ClpP mod: qHTS Assay for Activators of ClpP; actives 1.9% (n = 340,000); purified B. subtilis ClpP, FRET peptide cleavage, 20 min; Potency, µM (doses to about 57.5 µM); ATP-dependent Clp protease proteolytic subunit (Bacillus subtilis (strain 168)), P80244; active = well fitted falling curve with a large enough effect; inconclusive = small, poorly fitted or top-dose-only effect; inactive = no such curve, though single readings can be large or run the other way; note: the source files actives as falling curves though it sought activators and does not explain the sign; nearly all actives have a fitted effect of over 65% in size
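Buffer: 100 mM Tris/HCl pH8, 100 mM KCl, 0.05% low protease BSA, 2.5% glycerol, 0.01% Tween-20. ClpP 10 microg/mL final; 20 min RT; delta FRET normalized to ADEP and DMSO controls.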
Large screens that a line does not name were inactive. Unless noted, calls come from the whole dose curve; as a rule, active = well fitted curve in the direction sought with a large enough effect; inconclusive = small, poorly fitted or top-dose-only effect, or another doubt; inactive = no such curve, though single readings can be large; an effect the other way counts as inactive or inconclusive.

COc1ccc(-c2csc(C(C)(O)c3ccncc3)n2)cc1OC (stereo not drawn)	none
CN(C)S(=O)(=O)c1ccc(NC(=O)CSc2nnnn2C)cc1	none
CCOc1ccc(S(=O)(=O)NCc2cccnc2)c2ccccc12	none (no result: ClpP mod)
CC(=O)Nc1cccc(-c2ccnc3c2CC(C)(C(=O)NCc2ccc(N(C)C)cc2)O3)c1 (stereo not drawn)	GLP-1R inv ag inconclusive, HEK293 tox inconclusive
CN1CCN(C(c2ccccn2)c2cc(Cl)c3cccnc3c2O)CC1 (stereo not drawn)	D3 antag -125.9, GLP-1R inv ag inconclusive
COc1ccc(CCNC(=O)C2CCC(=O)N(CC3CCCCC3)C2)cc1 (stereo not drawn)	ClpP mod 32µM
CN(C)c1ncnc2c1ncn2[C@H]1CN(Cc2ccc3c(c2)OCO3)C[C@@H](CO)O1	none
CCOC(=O)c1c(-c2ccccc2)oc2ccc(O)c(CN3CCN(C)CC3)c12	GLP-1R inv ag 3.2µM, HEK293 tox inconclusive
CCCCN(CC)CCNC(=O)CCC(=O)Nc1ccc2nc(N3CCN(C)CC3)cc(C)c2c1	D3 antag -57.0, GLP-1R inv ag inconclusive
Cc1ccccc1CNC(=O)C1CCCCN1S(=O)(=O)c1ccc(F)cc1 (stereo not drawn)	GLP-1R inv ag inconclusive (no result: GLP-1R agonist, D3 antag)
COc1ccc(NC(=O)NC2(C(=O)N3CCN4CCCC4C3)CCCCC2)cc1 (stereo not drawn)	DRD3 agonist 31
COCCNc1nc(Oc2ccc(C(N)=O)cc2)c2sccc2n1	DRD3 agonist 43
CC(C)c1nc2c(s1)CCc1onc(-c3ccc(Cl)cc3)c1-2	DRD3 agonist 32
O=C(O)c1ccccc1-c1nc(-c2ccccc2)c(-c2ccccc2)[nH]1	none (no result: ClpP mod)
CCOc1ccc(C(C)C)cc1S(=O)(=O)Nc1cccc(-c2ccc(N3CCOCC3)nn2)c1	none (no result: GLP-1R agonist, D3 antag)
CCOC(=O)c1c(C)[nH]c(C)c1S(=O)(=O)N1CCCC(C(=O)Nc2ccc(F)cc2F)C1 (stereo not drawn)	none (no result: GLP-1R agonist, D3 antag)
CCOc1ccc(NC(=O)CSc2oc(-c3cccs3)nc2S(=O)(=O)c2ccc(C)cc2)cc1	none (no result: GLP-1R agonist, D3 antag)
Cc1ccccc1NC(=O)c1cccc(N2C(=O)C3C4CC(C(Br)C4Br)C3C2=O)c1 (stereo not drawn)	GLP-1R inv ag inconclusive
COc1ccc(C2=C(C)C(=NCCCN3CCN(c4cc(C)ccc4C)CC3)NS2(=O)=O)cc1	none (no result: GLP-1R agonist, D3 antag)
O=C(COC(=O)c1ccccc1OCC(=O)Nc1ccc(Br)cc1)Nc1ccccc1	D3 antag -51
Cc1ccc(S(=O)(=O)c2nc(-c3ccccc3)oc2NCCN2CCOCC2)cc1	D3 antag -73
COc1cc(C(=O)Nc2cc3c(cc2C)n(C)c(=O)c(=O)n3C)cc(OC)c1OC	ClpP mod inconclusive (no result: GLP-1R agonist, D3 antag)
O=C(NC(=S)NCc1nc2ccccc2[nH]1)c1ccc(F)cc1	none (no result: ClpP mod)
COc1cc(OC)c(/C=C2\SC(=O)N(CC(=O)Nc3ccccc3F)C2=O)c(OC)c1	none
NC(COCc1ccccc1)c1csc(NC(=O)Nc2cccc(C(F)(F)F)c2)n1 (stereo not drawn)	GLP-1R inv ag inconclusive
COCCNC(=O)C1(C)CCCN(C(=O)c2ccccc2F)C1 (stereo not drawn)	none
CC(C)(C)c1ccc(C(=O)Nc2ccc(Oc3cccnc3)nc2)cc1	GLP-1R inv ag 8.9µM
CC1(C(=O)NCc2cccc(C(F)(F)F)c2)CCN1C1Cc2ccccc2C1 (stereo not drawn)	GLP-1R inv ag 13µM
CCC12C(=O)C(CC)(C(c3ccccc3)=C1c1ccccc1)[C@@H]1C(=O)N(c3ccccc3)C(=O)C12 (stereo partly drawn)	GLP-1R inv ag 3.2µM
O=C(CCNS(=O)(=O)c1ccc(OC(F)(F)F)cc1)Nc1cccc(S(=O)(=O)N2CCCC2)c1	GLP-1R inv ag 10µM
O=C(Cn1cncn1)N/N=C/c1cc([N+](=O)[O-])ccc1O	D3 antag inconclusive
COc1cc(Nc2ccccn2)cc(C(=O)Nc2cccc(C(F)(F)F)c2)c1	GLP-1R inv ag 11.2µM, HEK293 tox inconclusive, ClpP mod inconclusive
O=C(NCC(c1ccco1)N1CCc2ccccc21)C(=O)Nc1ccc(F)cc1F (stereo not drawn)	GLP-1R inv ag 4µM
COc1cc(CSc2ncc(CO)n2Cc2ccc(C)cc2)cc(OC)c1	GLP-1R inv ag inconclusive (no result: GLP-1R agonist, D3 antag)
CCC(=O)OCCNc1cc(SCCC(=O)OC)c2nonc2c1[N+](=O)[O-]	HEK293 tox inconclusive
CCN(CC)CCCNC(=S)N1CCN(c2nc(-c3ccc(F)cc3)cs2)CC1	D3 antag -52, GLP-1R inv ag inconclusive, HEK293 tox inconclusive
CCOc1ccc(CC(=O)NCC(c2cccs2)S(=O)(=O)c2ccc(F)c(C)c2)cc1 (stereo not drawn)	none (no result: GLP-1R agonist, D3 antag)
Cc1cc(C)nc(N2CCC(C(=O)NCc3ccccc3)CC2)n1	none
CCOC(=O)c1cc(-c2cccs2)nc2onc(C)c12	ClpP mod 31.6µM
Cc1ccc2[nH]c(=O)c(CN(CCO)Cc3nnnn3Cc3ccccc3)cc2c1	none (no result: GLP-1R agonist, D3 antag, GLP-1R inv ag, DRD3 agonist, HEK293 tox)
Nc1nc2ccc(Cl)cc2cc1C(=O)NCCCN1CCOCC1	none (no result: GLP-1R agonist)
O=C(c1ccco1)N1CCN(C/C=C/c2ccccc2)CC1	D3 antag -109
Cc1cc(C(=O)OC(C)C(=O)Nc2nc(-c3ccccc3)cs2)c(C)o1 (stereo not drawn)	GLP-1R inv ag 10µM
O=[N+]([O-])c1ccc(Nc2nc(NCCN3CCOCC3)nc(Nc3ccc(Cl)cc3)n2)cc1	none (no result: GLP-1R agonist, D3 antag, GLP-1R inv ag, DRD3 agonist, HEK293 tox)
Cc1ccc(C(=O)N2[C@@H]3CN(C)C(=O)[C@@]2(C)[C@H]2C(=O)N(Cc4ccccc4)C(=O)[C@@H]32)cc1	DRD3 agonist 31.9
CC(C)Oc1ccc(C(=O)NC2CCN(Cc3ccccc3)CC2)cc1	GLP-1R inv ag inconclusive (no result: ClpP mod)
CC(=O)N1CCc2cc(C(=O)CN3CCN(c4ccccn4)CC3)ccc21	DRD3 agonist 68 (no result: ClpP mod)
COCCOC(=O)c1c(C)oc2ccc(OS(C)(=O)=O)cc12	none
Cc1ccccc1NC(=O)c1cn(-c2ccccc2)nc1-c1ccccc1	GLP-1R inv ag 10µM
COC(=O)C1=C(C)N=C2SC(C#N)=C(N)N2C1c1cc(OC)c(OC)c(OC)c1 (stereo not drawn)	none
CCOC(=O)c1c(C)n(-c2ccc(C)cc2)c2ccc(OCC(O)CN3CCN(C)CC3)cc12 (stereo not drawn)	GLP-1R inv ag 5µM, HEK293 tox inconclusive
